About 83,000 compounds went through this panel and 20% of them were active in at least one assay; those are over-represented in the sample as a whole.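 Interpretation: 100, growth as untreated; towards 0, rising growth inhibition; 0, no net growth; 0 to -100, cell death. Compounds scoring below 10 were considered active.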 Unmarked numbers belong to inactive results. Calls of active or inactive are those of the source.
Assays:
Assay in all cases: NCI-60 one-dose screen, 48 h (100 = growth as untreated, 0 = no growth, -100 = all killed)
Conditions in all cases: 10 µM unless noted
DU-145 prostate = test system: DU-145 prostate
K-562 leukemia = test system: K-562 leukemia
MALME-3M melanoma = test system: MALME-3M melanoma
MDA-MB-231 breast = test system: MDA-MB-231 breast
RXF 393 renal = test system: RXF 393 renal
SF-268 CNS = test system: SF-268 CNS
SF-295 CNS = test system: SF-295 CNS
SF-539 CNS = test system: SF-539 CNS
UACC-257 melanoma = test system: UACC-257 melanoma
M14 melanoma = test system: M14 melanoma

| Structure (SMILES) | growth (DU-145 prostate) | growth (K-562 leukemia) | growth (MALME-3M melanoma) | growth (MDA-MB-231 breast) | growth (RXF 393 renal) | growth (SF-268 CNS) | growth (SF-295 CNS) | growth (SF-539 CNS) | growth (UACC-257 melanoma) | growth (M14 melanoma) |
| --- | --- | --- | --- | --- | --- | --- | --- | --- | --- | --- |
| O=C1/C(=C2\SC(=S)N(C3CC3)C2=O)SC(=S)N1C1CC1 | 105% | 103% | 99.2% | 101% | 97.3% | 95.1% | 98.6% | 103% | 94.9% | 96.3% |
| CC1(C)NCCC[C@]2(C)[C@H]3CC[C@H]4[C@H]5[C@H](C(=O)/C=C/c6cccnc6)CCC[C@]5(CO)CC[C@@]4(C)[C@]3(C)CC[C@@H]12 | 66.6% | -3.12% (active) | 85.7% | 67.4% | 66.2% | 72.9% | 84.3% | 81.4% | 86.5% | 85.8% |
| CNC(=O)c1ccccc1Nc1nc(Nc2cc(OC)c(OC)c(OC)c2)ncc1Br | 9.08% (active) | 8.02% (active) | -39.5% (active) | -3.87% (active) | -64.8% (active) | -32.7% (active) | -6.65% (active) | -79.2% (active) | -30.9% (active) | -52.9% (active) |
| CC(=O)ON1CCCC(P(=O)(OCCSC(=O)C(C)(C)C)OCCSC(=O)C(C)(C)C)C1=O (stereo not given) | 42.5% | 19.4% | 17.1% | 25.1% | -26.7% (active) | 19.2% | 55.5% | 57.6% | 54.2% | 34.3% |
| COC(=O)N1CC(Oc2ccccn2)C2CC1c1ccccc1O2 (stereo not given) | 115% | 114% | 104% | 89.7% | 95.1% | 102% | 104% | 99.4% | 88% | 102% |
| CN1C(=O)/C(=C/c2ccc(C(=O)Nc3ncc(Cc4cccc(Cl)c4)s3)cc2)SC1=S | 66.3% | 55.1% | 67.9% | 77.4% | 64.4% | 61.7% | 31% | 67.5% | 79.8% | 17% |
| COc1ccc(/C=C/C(=O)c2cc(OC)c(OC)c(OC)c2)cc1OCC(=O)Nc1nc2ccc(OC(F)(F)F)cc2s1 | -30.3% (active) | 5.93% (active) | 26.8% | -16.1% (active) | -29.7% (active) | 9.91% (active) | 0.996% (active) | -58.4% (active) | 68.6% | 1.09% (active) |
| N#CC1CCc2c(c(-c3ccc4nc(N)sc4c3)nc3ccc4[nH]ncc4c23)C1 (stereo not given) | 35.4% | 29.8% | 68.8% | 54.9% | 1.38% (active) | 63.1% | 23.1% | -0.136% (active) | 88.7% | 19.8% |
| O=C1/C(=C/c2ccccn2)NC(=S)N1c1ccccc1Cl | 54.1% | 39.7% | 67.7% | 36.4% | -7.86% (active) | 83.5% | 55.9% | 67.3% | 74.5% | 42.3% |
| O=C(Cc1cccc(OC(F)(F)F)c1)Nc1ccc(CCCCc2nnc(NC(=O)Cc3ccccn3)s2)nn1 | 86.9% | 45.7% | 82.8% | 84.6% | 52.1% | 78.7% | 60.6% | 81.9% | 92.9% | 50.8% |
| COc1cc2c(cc1OCCCCN1CCN(C(=S)SCCC(C#N)(c3ccccc3)c3ccccc3)CC1)N=C[C@@H]1CCCN1C2=O | -96.7% (active) | -34.3% (active) | -79.4% (active) | -23.7% (active) | -83.7% (active) | -69.9% (active) | -8.56% (active) | -91.3% (active) | -11.1% (active) | -29.5% (active) |
| Cn1cc(-c2csc(-c3cn(CCCN4CCOCC4)c4ccccc34)n2)c2cccnc21 | 97.9% | 26.2% | 108% | 76.5% | 65.7% | 91.7% | 79.5% | 89.4% | 89.3% | 83.6% |
| Cc1ccccc1Nc1cc(O)c2c(=O)cc(-c3ccccc3)oc2c1 | 26.8% | 10.2% | 47.9% | 50.7% | 28% | 61.5% | 27.1% | 23.1% | 80.6% | 24.6% |
| S=C(c1ccc2c(c1)OCO2)N1CCN(c2cccc(Cl)c2)CC1 | -0.195% (active) | 29% | 40.7% | 36.2% | 42.1% | 41% | 9.3% (active) | -4.83% (active) | 54% | 13.5% |
| Cc1ccc(N2C(=O)CCC2=O)cc1 | 112% | 113% | 108% | 93.7% | 121% | 103% | 99.7% | 101% | 109% | 90.9% |
| CCc1ccc(CCC(=O)Nc2ncc(Cc3ccccc3)s2)o1 | 26.7% | 11.8% | 65.2% | 52.5% | 2.15% (active) | 61.1% | 15.1% | -10.1% (active) | 58.9% | 10.5% |
| Cc1ccc(CNc2c3ccccc3nc3ccccc23)cc1 | 33.5% | 2.99% (active) | 16.2% | 43.2% | 10.1% | 51.9% | 31.3% | 18.1% | 39.4% | 28% |
| O=C(Oc1ccc(CCl)cc1)c1ccccc1 | -92.9% (active) | -37.5% (active) | -69.3% (active) | -82% (active) | -90.5% (active) | -79.3% (active) | -92.5% (active) | -87.6% (active) | -67.4% (active) | -82.7% (active) |
| COc1ccc(Cn2cc3c(c2-c2ccccc2)CCc2cnoc2-3)cc1 | -4.72% (active) | 13.7% | 70.2% | 10.4% | 24.8% | 16% | 23.2% | -12.8% (active) | 78.8% | 16.8% |
| CCCC(CC)(C(=O)Nc1ccc2nc(C)cc(N)c2c1)C(=O)Nc1ccc2nc(C)cc(N)c2c1 | 111% | 102% | 105% | 100% | 117% | 113% | 108% | 102% | 99.7% | 96.6% |
| CNC1=CC(=O)c2c(C(=O)OC)c(C)[n+]([O-])c(C)c2C1=O | 68.7% | 71% | -46.2% (active) | 63.8% | 74.4% | 89.2% | 86.4% | 83.8% | 49.3% | 24% |
| C=C(C)[C@@H]1CC[C@]2(COC(C)=O)CC[C@]3(C)[C@H](CC[C@@H]4[C@@]5(C)CCCN(C(C)=O)C(C)(C)[C@@H]5CC[C@]43C)[C@@H]12 | 59.9% | 0.971% (active) | 51% | 45.2% | 64.1% | 90.9% | 104% | 81% | 60% | -65.9% (active) |
| CCCCNC(=O)c1cc([N+](=O)[O-])cc(C2CCCCC2)c1O | 57.6% | 28.2% | 1.91% (active) | 31.4% | 42% | 43.9% | 15.9% | 47.9% | 24.6% | 44.4% |
| CC/C=C\CCC/C=C1/C(=O)C=C[C@@H]1C/C=C\CCCC(=O)OC | 60.4% | 0.856% (active) | 34.1% | 15.3% | 96.4% | 31% | 74.2% | 95.4% | 69.7% | 1.66% (active) |
| CC(=O)OC[C@]12CC[C@@H]([C@@H](C)c3nnc(-c4ccncc4)o3)[C@@H]1[C@H]1CC[C@@H]3[C@@]4(C)CC[C@H](OC(C)=O)C(C)(C)[C@@H]4CC[C@@]3(C)[C@]1(C)CC2 | 102% | 46.4% | 99.7% | 76.3% | 104% | 92% | 74.9% | 94.2% | 75.3% | 91% |
| C=C1C(=O)O[C@H]2[C@H]1CC/C(COC(=O)NCc1ccc(Cn3c(=O)sn(-c4ccc(C#N)cc4)c3=O)cc1)=C\CC[C@@]1(C)O[C@@H]21 | 8.56% (active) | 20.4% | 56.9% | 48.6% | 52.7% | 75.1% | 102% | 61.2% | 69.4% | 68.8% |
| O=C(CSc1nnc(-c2cc(-c3ccccc3)nc3ccccc23)n1-c1ccccc1)Nc1ccc(C(=O)/C=C/c2ccc(Cl)cc2)cc1 | 94.6% | 65.8% | 99.5% | 78.5% | 103% | 94.4% | 97.9% | 96.7% | 103% | 92.6% |

Source: PubChem BioAssay (NCI)
